# Measurements reported in PubChem BioAssay (NCI).
# This is part of a sample that, as a whole, favours compounds with a hit. Of some 83,000 tested, about 20% had one in any assay.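 Activity criterion: percent growth below 10, measured after cells in 96-well plates were exposed to a single compound concentration for 48 hours.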 A number with no mark means an inactive call.
# Test system: OVCAR-5 ovarian
# Experiment: NCI-60 one-dose screen, 48 h (100 = growth as untreated, 0 = no growth, -100 = all killed)
# Details: 10 µM unless noted
# Description: Growth inhibition of the OVCAR-5 human tumor cell line is measured as a screen for anti-cancer activity. Cells are grown in 96 well plates and exposed to the test compound for 48 hours. Compounds are tested at a single concentration, which is 10^-5 M for most compounds. The reported endpoint is percent growth (GI% or GIPRCNT), where numbers from 0 - 100% represent growth inhibition, and numbers from -100% - 0 represent cell death. For example, a value of 40 represents 60% growth inhibition. A value of 0 means no net growth occurred over the course of the experiment. A value of -40 indicates 40% of cells at the beginning of the experiment died by the end of the experiment. A value of -100 means all cells are dead at the end of the experiment.
# NCI-60 Human Tumor Cell Lines Screen was performed using the standard one-dose NCI protocol, which is described in more detail at https://dtp.cancer.gov/discovery_development/nci-60/default.htm.
# Compounds with GIPRCNT values below 10 were considered active. Activity score was based on GIPRCNT using the following formula: […]
# Score is 0 for GIPRCNT values of 100 or above, 50 for GIPRCNT values of 0, and 100 for GIPRCNT values of -100.
row,SMILES,growth
1,O=C(O)Cc1cccc2ccccc12,102%
2,CC(=O)C[n+]1ccc(C)cc1Sc1ccccc1C,90%
3,Cc1ccnc(Nc2nc3ccccc3[nH]2)n1,95.3%
4,CN(C)CCOC(=O)Nc1ccc(Cc2ccc(NC(=O)OCCN(C)C)cc2)cc1,85.1% [100 µM]
5,N#CCCN1C(=O)CCC1C(=O)O (stereo not given),105%
6,CCC(C)C1CCC(O)CC1 (stereo not given),108%
7,CC(=O)OC/C(C)=C\CC(C)COC(C)=O (stereo not given),111%
8,CN(C)Cc1ccccn1,102%
9,O=C(NCc1ccccc1)c1cccc([N+](=O)[O-])c1,116%
10,NS(=O)(=O)c1cc(=O)[nH]c(=O)[nH]1,112%
11,COc1cc2c(c(OC)c1OC)-c1ccc(SC)c(=O)cc1[C@@H](NC1OC(CO)C(O)C(O)C1O)CC2 (stereo not given in full),28.1%
12,CCCCNC(=O)c1ccc(OCC)cc1,96.1%
13,CC(=O)NNC(=S)N/C=C/c1c(C)ccc([N+](=O)[O-])c1[N+](=O)[O-],99.3%
14,CC(=O)OC(C)c1cccc(C#N)c1 (stereo not given),104%
15,CC1CCC(C(C)(C)[N+](C)(C)C)CC1 (stereo not given),104%
16,CC(=O)c1cccc(O)c1,96.4%
17,Cc1ccc(NCN2C(=O)c3ccccc3C2=O)c(C)n1,111%
18,OCC1CCC(O)C(CO)N1 (stereo not given),88.4%
19,CC(=O)/C(C)=N\OC(=O)Nc1ccccc1,93.1%
20,CC(CO)(CO)C(=O)O,98.2%

row,SMILES,growth
1,CC1(C)CCC(C)(C)NC(=S)N1,102%
2,CC(=O)NC(O)C(Cl)Cl (stereo not given),97.2%
3,CCOC(=O)c1c(C)[nH]c(C)c1C=O,96.4%
4,COCC(N)=O,101%
5,O=C(Oc1ccccc1Cl)c1ccc(Cl)cc1Cl,109%
6,C=C1C(=O)C2CCN1CC2,99.6%
7,Cc1nc(C)c(C(=O)O)cc1C(=O)O,97.5%
8,CCCCCCCCCCCCCCCCCCSC(=N)N,83.2%
9,O=S(=O)(O)c1ccc(O)c(C2CCCCC2)c1,103%
10,Ic1cccs1,107%
11,CCCCCCCCNC(=O)C(C)C,97.9%
12,Clc1cccc(Cl)c1CSc1nc2ccccc2n2cccc12,106%
13,Clc1ccc(/C=C/c2ccccn2)cc1,112%
14,C=CCOc1ccc(Cl)cc1Cl,93.1%
15,OC(CBr)CCBr (stereo not given),106%
16,COc1c(CNC(=O)CCl)cc2[nH]c(C)cc2c1CNC(=O)CCl,96.7%
17,O=C(Nc1ccc([N+](=O)[O-])cc1)C(=O)Nc1ccc([N+](=O)[O-])cc1,102%
18,Cn1/c(=N\N=C\c2ccccc2OCCO)sc2ccccc21,104%
19,CC(=O)C1C(=O)C(=O)N(c2ccc(Cl)c(Cl)c2)C1=O (stereo not given),104%
20,CN1CCCN(C(c2ccccc2)c2ccc(Br)cc2)CC1 (stereo not given),92.6%
